Screening results from PubChem.
This is a sample that favours compounds with a hit; in the whole collection about 6.7% have one here.
C diff HTS = C. difficile growth inhibition; Clostridium difficile clinical isolate growth, OD600, 24 h; stronger effect = lower value; growth activity, negative = inhibition, % at 16 µg/mL (by protocol); actives 0.25% (n = 86,000);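 active means mean growth activity at or below -80% and every replicate also at or below -80%; inconclusive means mean at or below -80% but some replicate above -80%; inactive means mean growth activity above -80%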
T cruzi growth-1 = blocks T. cruzi growth in NIH3T3 culture | T. cruzi beta-gal in NIH3T3, GalScreen luminescence, 90 h | actives 5.9% (n = 77,000) | inhibition, % at 8.34 µM | AID 624255;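 active means mean inhibition above about 93%, with at least 55% of replicates each passing it, limit read from the data, passing the limit was not always enough; inconclusive means only one of those two conditions holds; inactive means neither condition holds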
Pf Dd2 inh = P. falciparum Dd2 growth inhibition; SYBR Green, 72 h; stronger effect = lower value; activity change, % at 10 µM; actives 2.3% (n = 94,000); AID 1159554; in the data active means activity change below about -80%; inconclusive means no clear call, values can overlap the other calls
T cruzi growth-2 = inhibitors of T. cruzi proliferation | inhibition, % at 8.35 µM | T. cruzi beta-gal in NIH3T3, GalScreen luminescence, 90 h | actives 72% (n = 5,600) | shares compounds with T cruzi growth-1;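 active means mean replicate inhibition above about 95% and at least 55% of replicates individually reaching it, limit read from the data; inconclusive means only one of the two criteria is met; inactive means neither criterion is met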
T cruzi growth-3 = inhibitors of T. cruzi proliferation | shares compounds with T cruzi growth-1 | T. cruzi beta-gal in NIH3T3, GalScreen luminescence, 90 h | inhibition, % at 2.09 µM | actives 21% (n = 5,600) | AID 651740;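 active means mean inhibition above about 95%, with at least 55% of replicates also reaching it, limit read from the data; inconclusive means meets just one of the two conditions; inactive means meets neither condition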
NIH3T3 tox = kills mouse NIH/3T3 fibroblasts. shares compounds with T cruzi growth-1. NIH/3T3 viability, CellTiter-Glo ATP luminescence, 90 h. cytotoxicity (signal decrease), % at 8.35 µM. actives 14% (n = 5,600). AID 651742;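 active means mean signal decrease across replicates above about 35% based on untreated-well scatter, with enough replicates individually passing, limit read from the data; inconclusive means no rule stated though some were filed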
NIH3T3 tox 2 = cytotoxicity in mouse NIH/3T3 fibroblasts | shares compounds with T cruzi growth-1 | NIH/3T3 viability, CellTiter-Glo ATP luminescence, 90 h | inhibition, % at 24.9 µM | actives 56% (n = 5,600) | AID 651744;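 active means mean loss of cell viability signal at or above a set limit, and enough replicates individually reaching it; inconclusive means meets only the mean limit or only the replicate share; inactive means meets neither condition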
Hits are given with their value; 0 = inactive; ? = inconclusive; - = no result given.

SMILES	C diff HTS	T cruzi growth-1	Pf Dd2 inh	T cruzi growth-2	T cruzi growth-3	NIH3T3 tox	NIH3T3 tox 2
CN(C)C(=O)c1cccc(-c2ccc3c(c2)[C@@H]2[C@@H](CCN2S(=O)(=O)c2cn(C)cn2)[C@@H](CO)N3)c1	0	?	0	103.4	0	0	0
C[C@H](CO)N1C[C@H](C)[C@H](CN(C)C(=O)Nc2ccc(C(F)(F)F)cc2)OCCCC[C@H](C)Oc2ccc(NC(=O)Nc3ccccc3)cc2C1=O	0	-	0	-	-	-	-
C[C@@H]1CCCCO[C@@H](CN(C)Cc2ccncc2)[C@H](C)CN([C@@H](C)CO)C(=O)c2cc(NC(=O)CCCN(C)C)ccc2O1	0	0	0	-	-	-	-
CN(C)CC(=O)N1[C@@H]2c3ccc(-c4cccc(F)c4)c(=O)n3C[C@@H]2[C@@H](CO)[C@@H]1C(=O)NC1CCC1	0	0	0	-	-	-	-
C[C@H](NC(=O)C[C@H]1C[C@@H]2c3cc(NS(=O)(=O)c4ccc(F)cc4)ccc3O[C@@H]2[C@H](CO)O1)c1ccccc1	0	0	0	-	-	-	-
Cc1ccc(S(=O)(=O)Nc2ccc3c(c2)C(=O)N([C@@H](C)CO)C[C@@H](C)[C@H](CN(C)Cc2ccc(-c4ccccc4)cc2)O3)cc1	0	0	0	-	-	-	-
N#C[C@H]1[C@@H](c2ccc(C#Cc3cccc(F)c3)cc2)[C@H](CO)N1C(=O)C1CCCC1	0	100	0	0	105	0	103
CN(C)C(=O)c1cccc(-c2ccc3c(c2)[C@H]2[C@H](CCN2C(=O)C2CCC2)[C@@H](CO)N3)c1	0	-	0	-	-	-	-
CCC(=O)N1CCCCN2[C@@H](CO)[C@@H](c3ccc(/C=C/c4ccccc4)cc3)[C@@H]2C1	0	118	0	99	0	0	105
Cc1ccc(-c2ccc([C@@H]3[C@H](CO)N4CCCCN(S(=O)(=O)c5cccc(C)c5)C[C@@H]34)cc2)cc1	0	108	0	?	98	0	104
CN(C)CC(=O)Nc1ccc2c(c1)[C@@H]1C[C@@H](CC(=O)NCc3ccccn3)O[C@H](CO)[C@@H]1O2	0	-	0	-	-	-	-
CCCC#Cc1ccc2c(c1)O[C@@H](CN(C)Cc1ccc3c(c1)OCO3)[C@H](C)CN([C@H](C)CO)S2(=O)=O	0	101	-	?	104	59	103
CN1c2ccc(-c3cccc(F)c3)cc2[C@H]2[C@H](CCN2C(=O)C2CC2)[C@H]1CO	0	0	0	-	-	-	-
C[C@@H]1CN([C@@H](C)CO)C(=O)Cc2cc(NC(=O)C3CC3)ccc2O[C@H]1CN(C)Cc1ccc(-c2ccccc2)cc1	0	114	0	102	0	0	103
O=C(C[C@H]1C[C@@H]2c3cc(NC(=O)c4cccnc4)ccc3O[C@@H]2[C@@H](CO)O1)NCCc1ccccc1	0	129	0	0	0	0	0
C[C@H]1CN([C@@H](C)CO)C(=O)c2c(c3ccccc3n2C)-c2ccccc2CO[C@@H]1CN(C)S(=O)(=O)c1cccc(C#N)c1	0	0	0	-	-	-	-
C[C@H]1CN([C@@H](C)CO)S(=O)(=O)c2ccc(-c3cccc(F)c3)cc2O[C@H]1CN(C)S(=O)(=O)c1ccccc1	0	118.9	0	99.0	106.2	42.1	62.1
COc1ccccc1NC(=O)N1C[C@H]2[C@@H](c3ccccc31)[C@H](CO)N2Cc1ccccc1F	0	0	0	-	-	-	-
COc1ccc(CN(C)C[C@H]2Oc3ccc(NS(=O)(=O)c4ccc(C)cc4)cc3CC(=O)N([C@@H](C)CO)C[C@H]2C)cc1	0	-	0	-	-	-	-
Cc1noc(C)c1NC(=O)Nc1ccc2c(c1)C(=O)N([C@@H](C)CO)C[C@@H](C)[C@@H](CN(C)S(=O)(=O)c1ccc(F)cc1)O2	0	0	0	-	-	-	-
O=C(c1ccccc1F)N1CC2(C1)[C@H](c1ccccc1)[C@H](CO)N2CC1CCCC1	0	-	0	-	-	-	-
COc1ccccc1-c1ccccc1[C@H]1[C@@H](CO)N(C(=O)C2CCC2)[C@H]1C#N	0	-	0	-	-	-	-
CO[C@@H]1CN(C)C(=O)c2cc(NC(=O)c3nc4ccccc4s3)ccc2OC[C@H](C)N(Cc2ccncc2)C[C@H]1C	0	0	-	-	-	-	-
O=C(C[C@@H]1C=C[C@@H](NC(=O)Nc2cc(F)ccc2F)[C@H](CO)O1)Nc1ccccc1	-	0	0	-	-	-	-
COc1cccc(S(=O)(=O)N(C)C[C@@H]2Oc3cc(C4=CCCC4)ccc3S(=O)(=O)N([C@H](C)CO)C[C@@H]2C)c1	0	107.3	0	103.7	0	0	27.0
SMILES	C diff HTS	T cruzi growth-1	Pf Dd2 inh	T cruzi growth-2	T cruzi growth-3	NIH3T3 tox	NIH3T3 tox 2
CO[C@@H]1CN(C)C(=O)c2ccc(NC(=O)Nc3cccc(F)c3)cc2OC[C@H](C)NC[C@@H]1C	-	0	0	-	-	-	-
COc1cccc(NC(=O)Nc2ccc3c(c2)C(=O)N(C)C[C@H](OC)[C@@H](C)CN[C@H](C)CO3)c1	-	0	0	-	-	-	-
COc1ccc(NC(=O)N(C)C[C@H]2OCCCC[C@@H](C)Oc3ccc(NC(=O)C4CCCCC4)cc3C(=O)N([C@H](C)CO)C[C@H]2C)cc1	0	0	0	-	-	-	-
CCc1csc(N2[C@@H](C#N)[C@H](c3ccc(C#Cc4ccc(F)cc4)cc3)[C@@H]2CO)n1	0	106	0	97	110	0	0
O=S(=O)(c1ccccc1)N1C[C@@H]2N[C@H](C1)C2c1ccc(-c2cccnc2)cc1 (stereo partly drawn)	0	-	0	-	-	-	-
CC(C)CC#Cc1ccc2c(c1)O[C@H](CN(C)Cc1ccc3c(c1)OCO3)[C@H](C)CN([C@@H](C)CO)S2(=O)=O	0	96	0	?	107	0	106
C[C@@H]1CCCCO[C@H](CN(C)C(=O)Nc2ccc(F)cc2)[C@@H](C)CN([C@H](C)CO)C(=O)c2cc(NS(=O)(=O)c3cccs3)ccc2O1	0	0	0	-	-	-	-
CCCNC(=O)N(C)C[C@H]1Oc2cc(-c3cccnc3)ccc2S(=O)(=O)N([C@@H](C)CO)C[C@@H]1C	0	?	0	?	0	0	0
COCCNC(=O)C[C@H]1C=C[C@H](NC(=O)NC2CCCCC2)[C@@H](CO)O1	0	-	0	-	-	-	-
CCC(=O)Nc1ccc2c(c1)OC[C@H](C)N(C(=O)NC(C)C)C[C@@H](C)[C@H](OC)CN(C)C2=O	-	0	0	-	-	-	-
CCC(=O)Nc1ccc2c(c1)C(=O)N(C)[C@H]1CC[C@H](CC(=O)Nc3ccc(C(C)C)cc3)O[C@@H]1CO2	0	0	0	-	-	-	-
COc1ccc(S(=O)(=O)Nc2ccc3c(c2)C(=O)N([C@@H](C)CO)C[C@H](C)[C@H](CN(C)C(=O)CCCN(C)C)OCCCC[C@@H](C)O3)cc1	0	-	0	-	-	-	-
C[C@H]1CN([C@@H](C)CO)C(=O)CCCn2nncc2CO[C@@H]1CN(C)S(=O)(=O)c1ccc(F)cc1	-	0	0	-	-	-	-
